The record followed here is PubChem BioAssay (NCATS).

Where “and” joins values, the source holds several entries; their conditions need not be identical. Equal entries are not always repeated. Results filed as inconclusive are left out. Unmarked numbers belong to inactive results. Calls of active or inactive are those of the source. Calls come from the whole dose curve; as a rule, active = well fitted inhibition curve with a large enough effect; inconclusive = small, poorly fitted or top-dose-only effect; inactive = flat fitted curve, though single readings scatter.

Common to all, as to assay: Cytotoxic Profiling of Annotated Libraries Using Quantitative High-Throughput Screening (AID 1296008); note: nearly all actives have a fitted effect of over 60% in size
Details in all cases: Five cell lines viability, CellTiter-Glo ATP luminescence, 48-72 h; max response: stronger effect = lower value

Experiment [1] relates to CRL-7250. Put shortly: (§1)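 Compounds were pin-transferred onto cells and incubated 48 or 72 hr at 37 degree Celsius, 95% humidity. CellTiter-Glo was added, plates sat 10 min at room temperature, then ATP-coupled luminescence was imaged as the viability read-out.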
The subject of experiment [2] is HaCat. Put shortly:
as §1

The test system of experiment [3] is KB-3-1. Put shortly: as §1
Experiment [4] deals with NIH3T3. Put shortly:
as §1

The test system of experiment [5] is HEK293. Put shortly: as §1
% is set by controls: 0 for no effect and ±100 for the full control effect; potency is the fitted concentration of half-maximal effect.

As to `CC(C)OC(=O)[C@H](C)N[P@](=O)(OC[C@H]1O[C@@H](n2ccc(=O)[nH]c2=O)[C@](C)(F)[C@H]1O)Oc1ccccc1`, the max response in experiment [1] was -5.93%; in experiment [2] it was -9.66%; in experiment [3], 1.17%; in experiment [4], -9.86%.

In the case of `c1ccc(CNc2nc(NCc3ccccc3)c3ccccc3n2)cc1`, the max response in experiment [1] was -7.33%. Also, the Potency in experiment [5] was 14.8 µM (active); in experiment [3], 26.4 µM (active).

Take `Oc1ccc([C@@H]2Oc3ccc(O)cc3[C@@H]3CCC[C@@H]32)cc1`: the max response in experiment [1] was -17% and -0.0013%. Moreover, the values for the Potency in experiment [5] and in experiment [3] were 11.8 µM (active) and 14.8 µM (active), respectively.

Turning to `Cc1ccc2nc(NCCN)c3ncc(C)n3c2c1`, the figures for the Potency in experiment [1], in experiment [5] and in experiment [3] were 16.6 µM (active), 4.18 µM (active) and 3.32 µM (active), respectively.

Take `CCN(CC)CCCCNc1ncc2c(n1)N(C)C(=O)N(c1c(Cl)c(OC)cc(OC)c1Cl)C2`: the figures for the Potency in experiment [1] and in experiment [5] were 14.8 µM (active) and 2.09 µM (active), respectively. Besides, in experiment [3], the max response was -30%.

On to `COc1cc2ncnc(Nc3cccc(Br)c3)c2cc1OC`, for which the values for the max response in experiment [1], in experiment [5] and in experiment [4] were -23.5%, -29.7% and -22%, respectively. For the same molecule, the outcome in experiment [3] was inactive.

Turning to `CCCCC(=O)O[C@]1(C(=O)CO)[C@@H](C)C[C@H]2[C@@H]3CCC4=CC(=O)C=C[C@]4(C)[C@@]3(F)[C@@H](O)C[C@@]21C`, the outcome in experiment [1] and in experiment [3] was inactive. Besides, the values for the max response in experiment [5] and in experiment [4] were 3.05% and -1.65%, respectively.

As for `C=CC(=O)Nc1ccc2ncnc(Nc3ccc(OCc4cccc(F)c4)c(Cl)c3)c2c1`, the Potency is 14.6 µM (active) in experiment [1]; 1.87 µM (active) and 580 nM (active) in experiment [2]; 9.35 µM (active) in experiment [3].
